This is a sample that favours compounds with a hit; in the whole collection about 3.5% have one here.
TEAD-YAP inh: TEAD-YAP interaction inhibition; hit rate 1.4% among 640,000; HEK-TIYL cells, TEAD-Gal4/YAP UAS-luciferase luminescence; inhibition, % at 9.12 µM; AID 1259422; in the data active means inhibition above about 32%
GPR151 ag: human GPR151 activation; Q8TDV0; PathHunter beta-arrestin GPR151 cells, luminescence; activation, % at 11.2 µM; hit rate 1% among 650,000; AID 1508602; in the data active means activation above about 4.9%
FBW7 activator: human FBW7 E3 ligase activation, primary screen; normalized activity (activation), % at 26.1 µM; hit rate 0.13% among 650,000; AID 1259310; Q969H0; AlphaScreen FBW7–phospho-cyclin E peptide binding, activator screen; in the data active means normalized activity above about 1.9%;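 further: purified mutant Fbw7 with reduced substrate affinity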
MITF inh: inhibitors of human MITF | O75030 | AlphaScreen MITF homodimerization, bead proximity signal | inhibition, % at 2.6 µM | hit rate 0.91% among 650,000 | AID 1259374; in the data active means inhibition above about 50%
GPR151 confirm: human GPR151 activation, confirmation screen; shares compounds with GPR151 ag; GPR151 PathHunter beta-arrestin cells, luminescence, 90 min; % of EA-reagent control over plate median; activation, % at 11.2 µM; 6,700 tested, under 10 active;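 active means mean percent activation across replicates above the confirmation screen cutoff of 4.91%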
GPR119 counter: activates human GPR119 in a GPR151 counter-screen; shares compounds with GPR151 ag; GPR119 PathHunter beta-arrestin cells, luminescence, 90 min; 0 = compound-well median, 100 = enzyme-acceptor control; activation, % at 11.2 µM; hit rate 0.3% among 6,700; AID 1508611;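 active means mean percent activation in the counterscreen above 29.09%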;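 further: counterscreen on off-target GPR119 to flag nonselective hits from the GPR151 activator screen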
Target sequence (Q8TDV5 whole entry, looked up): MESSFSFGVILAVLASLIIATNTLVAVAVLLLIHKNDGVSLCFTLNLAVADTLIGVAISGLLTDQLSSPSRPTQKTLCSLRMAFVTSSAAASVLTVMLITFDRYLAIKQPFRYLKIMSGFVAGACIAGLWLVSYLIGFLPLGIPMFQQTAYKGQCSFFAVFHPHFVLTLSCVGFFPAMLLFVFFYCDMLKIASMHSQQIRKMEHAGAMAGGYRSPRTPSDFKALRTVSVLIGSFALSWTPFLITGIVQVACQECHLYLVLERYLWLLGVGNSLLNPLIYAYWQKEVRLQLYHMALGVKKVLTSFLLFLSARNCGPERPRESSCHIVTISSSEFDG
Hits are given with their value; ! = a repeat was not active.

Screening CN(C)CCNC(=S)Nc1ccc(C(=O)O)cc1 returned TEAD-YAP inh inactive, GPR151 ag 10, FBW7 activator inactive, MITF inh inactive, GPR151 confirm inactive and GPR119 counter inactive.
CCCCCC(=O)Nc1ccc(C(=O)Nc2ccccc2O)cc1 was read as TEAD-YAP inh inactive, GPR151 ag inactive, FBW7 activator inactive and MITF inh inactive.
For CC(C)CCOc1ccc(-c2nn(-c3ccccc3)cc2/C=c2\sc3nc(-c4cccs4)nn3c2=O)cc1 the results were TEAD-YAP inh inactive, GPR151 ag 7.0, FBW7 activator inactive, MITF inh inactive, GPR151 confirm inactive and GPR119 counter inactive.
For O=C(CCC(=O)N/N=C/c1ccc(O)cc1O)N/N=C\c1ccc(O)cc1O the results were TEAD-YAP inh inactive, GPR151 ag inactive, FBW7 activator inactive and MITF inh inactive.
O=C(OC1CCOC1=O)c1ccccc1OCCOc1ccccc1 (stereo not given) was read as TEAD-YAP inh inactive, GPR151 ag inactive, FBW7 activator inactive and MITF inh inactive.
Screening c1cncc(CNc2nc(NCCN3CCOCC3)c3ncn(C4CCCCC4)c3n2)c1 returned TEAD-YAP inh inactive, GPR151 ag inactive, FBW7 activator inactive and MITF inh inactive.
`O=C(NC1CCSC1=O)C1CN(C(=O)c2ccc(F)c(F)c2)C1` (stereo not given) gave TEAD-YAP inh inactive, GPR151 ag 8.2, FBW7 activator inactive, MITF inh inactive, GPR151 confirm inactive and GPR119 counter inactive.
Screening CN(C)/C=C/C=C1\CCc2ccccc2C1=O returned TEAD-YAP inh inactive, GPR151 ag inactive, FBW7 activator inactive and MITF inh inactive.
CCCC(=O)Nc1ccc(NC(=O)c2cnccn2)cn1 was read as TEAD-YAP inh inactive, GPR151 ag 8.0, FBW7 activator inactive, MITF inh inactive, GPR151 confirm inactive and GPR119 counter inactive.
`Cc1cccc(C2N(Cc3ccccc3)CCCN2Cc2ccccc2)n1` gave TEAD-YAP inh inactive, GPR151 ag 5.4, FBW7 activator inactive, MITF inh inactive, GPR151 confirm inactive and GPR119 counter inactive.
CC1CCC(=NNc2nc3ccccc3[nH]2)CC1 (stereo not given) was read as TEAD-YAP inh inactive, GPR151 ag inactive, FBW7 activator inactive and MITF inh inactive.
`C=CCNC(=O)c1c(N)n(CCc2cccc(OC)c2)c2nc3ccccc3nc12` gave TEAD-YAP inh inactive, GPR151 ag inactive, FBW7 activator inactive and MITF inh inactive.
For CCOCCOC(=O)c1ccc(NC(=O)COc2ccccc2)cc1 the results were TEAD-YAP inh inactive, GPR151 ag 5.0, FBW7 activator inactive, MITF inh inactive, GPR151 confirm inactive and GPR119 counter inactive.
CCCN(Cc1cccs1)C(=O)NCc1ccccc1 was read as TEAD-YAP inh inactive, GPR151 ag 8.1, FBW7 activator inactive, MITF inh inactive, GPR151 confirm inactive and GPR119 counter inactive.
For Nc1cc2c(cc1S(=O)(=O)O)C(=O)c1ccccc1C2=O the results were TEAD-YAP inh inactive, GPR151 ag inactive, FBW7 activator inactive and MITF inh inactive.
For Cc1ccc(S(=O)(=O)N2CCN(C(=O)c3ccccc3)C2C)cc1 (stereo not given) the results were TEAD-YAP inh inactive, GPR151 ag inactive, FBW7 activator inactive and MITF inh inactive.
Screening COc1ccc(C2Nn3c(C)nnc3SC2C(=O)N2CCCC2)cc1Br (stereo not given) returned TEAD-YAP inh inactive, GPR151 ag 5.1, FBW7 activator inactive, MITF inh inactive, GPR151 confirm inactive and GPR119 counter inactive.
Screening NC(=O)c1cccc(N)c1 returned TEAD-YAP inh inactive, GPR151 ag 6.2!, FBW7 activator inactive, MITF inh inactive, GPR151 confirm inactive and GPR119 counter inactive.
`CC(OC(=O)CCCC(=O)Nc1ccc(Br)cc1)C(=O)c1ccccc1` (stereo not given) gave TEAD-YAP inh inactive, GPR151 ag inactive, FBW7 activator inactive and MITF inh inactive.
O=C(O)CNS(=O)(=O)c1ccc(Br)s1 was read as TEAD-YAP inh inactive, GPR151 ag inactive, FBW7 activator inactive and MITF inh inactive.

High-throughput results as filed in PubChem BioAssay.
